Source: PubChem BioAssay (NCATS)
Results filed as inconclusive are left out. Calls of active or inactive are those of the source. Unless noted, calls come from the whole dose curve; as a rule, active = well fitted curve in the direction sought with a large enough effect; inconclusive = small, poorly fitted or top-dose-only effect, or another doubt; inactive = no such curve, though single readings can be large; an effect the other way counts as inactive or inconclusive.

Legend:
[1] = Validation of Assay for Modulators of Lamin A Splicing (AID 1459; active = well fitted curve in the direction sought with a large enough effect in the signal ratio; the % refers to the signal ratio;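 note: cells exposed to compound for two days before reading; 0% is about no effect; ratio rise marks activators and ratio drop marks inhibitors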)
In short: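 Splicing correction is reported by an EGFP-containing lamin A minigene in stably transfected S3 HeLa cells, while DsRed2 controls for viability and nonspecific signal. Cells are exposed to compounds for 48 hrs before the GFP over RFP ratio is taken.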

[2] = target: DNA repair nuclease/redox regulator APEX1 (Homo sapiens) (UniProt P27695); experiment: qHTS Validation Assay for Inhibitors of the Human Apurinic/apyrimidinic Endonuclease 1 (APE1) (AID 1705;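 note: TAMRA fluorescence gain over two minutes as APE1 cuts a quenched THF abasic duplex; % is set by controls: 0 for no effect and ±100 for the full control effect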)
In short: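 Endonuclease activity of human APE1 is followed as dequenching when the enzyme incises a tetrahydrofuran abasic site in a short duplex labelled 5'-TAMRA/3'-BHQ-2 (50 nM final), after 15 min enzyme–compound preincubation at room temperature.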

[3] = Cell Viability - LYMP2-019 (AID 973); note: nearly all actives have a fitted effect of over 55% in size; note: potency is the fitted concentration of half-maximal effect
In short: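 AC50 values come from Hill-equation fits of luminescent intracellular ATP (CellTiter-Glo, 30 min, room temperature) following 24 h compound exposure at 37 C. Cells: LYMP2-019 lymphoblastoid line, 2500 per well, in complete culture medium.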

[4] = Cell Viability - LYMP2-021 (AID 974); note: nearly all actives have a fitted effect of over 55% in size; note: potency is the fitted concentration of half-maximal effect
In short: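 AC50 values come from Hill-equation fits to CellTiter-Glo luminescence (ATP content), read after 24 hour compound exposure at 37 C of 2500 LYMP2-021 lymphoblastoid cells/well; tetraoctylammonium bromide as positive control.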

[5] = Cell Viability - LYMP2-023 (AID 975); note: nearly all actives have a fitted effect of over 55% in size; note: potency is the fitted concentration of half-maximal effect
In short: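 Intracellular ATP, read by CellTiter-Glo luminescence, reports viability after 24 hr compound exposure at 37 C. 2500 lymphoblastoid cells/well (LYMP2-023) seeded 5 hr beforehand; Hill fits give AC50; positive control tetraoctylammonium bromide.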

[6] = Cell Viability - LYMP2-025 (AID 976); note: potency is the fitted concentration of half-maximal effect
In short: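 Cytotoxicity read as loss of intracellular ATP (luciferase luminescence) after 24 h compound treatment at 37 C. Uses LYMP2-025 lymphoblastoid cells in 1536-well format; Hill-equation modelling gives AC50; tetraoctylammonium bromide as positive control.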

[7] = Cell Viability - LYMP2-002 (AID 977); note: potency is the fitted concentration of half-maximal effect
In short: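 Human lymphoblastoid cells (2500/well) in complete medium were preincubated 5 hr at 37 C, then exposed to compounds for 24 hr at 37 C. Intracellular ATP was read by CellTiter-Glo luminescence; AC50 came from Hill-equation concentration-response fits.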

[8] = Cell Viability - LYMP2-006 (AID 978); note: nearly all actives have a fitted effect of over 60% in size; note: potency is the fitted concentration of half-maximal effect
In short: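 Concentration-dependent loss of intracellular ATP in a human lymphoblastoid line after 24 hr treatment at 37 C was measured by CellTiter-Glo luminescence, with AC50 values obtained from standard Hill-equation modelling.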

[9] = Cell Viability - LYMP2-008 (AID 980); note: nearly all actives have a fitted effect of over 60% in size; note: potency is the fitted concentration of half-maximal effect
In short: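 Cytotoxicity determined from ATP-dependent luciferase luminescence (CellTiter-Glo) following 24 h compound exposure of human lymphoblastoid LYMP2-008 cells at 37 C. Concentration-response data fitted to the Hill equation to give AC50.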

[10] = Cell Viability - LYMP2-010 (AID 981); note: nearly all actives have a fitted effect of over 55% in size; note: potency is the fitted concentration of half-maximal effect
In short: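 CellTiter-Glo ATP luminescence measured cytotoxicity after 24 h compound exposure at 37 C. LYMP2-010 cells were seeded at 2500/well, with tetraoctylammonium bromide as control; concentration-response curves gave AC50 values by the Hill equation.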

[11] = Cell Viability - LYMP2-012 (AID 982); note: potency is the fitted concentration of half-maximal effect
[12] = Cell Viability - LYMP2-014 (AID 983); note: nearly all actives have a fitted effect of over 50% in size; note: potency is the fitted concentration of half-maximal effect
In short: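 Intracellular ATP loss, read by luciferase luminescence, measures acute cytotoxicity after 24 h compound exposure of lymphoblastoid LYMP2-014 cells (2500/well, 37 C). Concentration-response data fitted to the Hill equation for AC50.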

[13] = Cell Viability - LYMP2-016 (AID 984); note: nearly all actives have a fitted effect of over 55% in size; note: potency is the fitted concentration of half-maximal effect
In short: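 Acute toxicity in a Coriell human lymphoblastoid line is scored as loss of intracellular ATP over 24 h of treatment in complete medium. CellTiter-Glo signal is fitted across concentrations with the Hill equation to give AC50.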

[14] = Cell Viability - LYMP2-018 (AID 985); note: nearly all actives have a fitted effect of over 50% in size; note: potency is the fitted concentration of half-maximal effect
In short: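 Viability read as CellTiter-Glo luminescence (cellular ATP) after 24 hr compound exposure at 37 C of 2500 LYMP2-018 lymphoblastoid cells/well, pre-plated 5 hr. Hill-equation modelling gave AC50.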

[15] = Cell Viability - LYMP2-022 (AID 987); note: nearly all actives have a fitted effect of over 55% in size; note: potency is the fitted concentration of half-maximal effect
In short: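 Cytotoxicity read as decreased cellular ATP (CellTiter-Glo luminescence, 30 min room temperature) after 24 hours compound exposure of 2500 lymphoblastoid LYMP2-022 cells/well at 37 C. Concentration-response data fitted with standard Hill equation for AC50.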

[16] = Cell Viability - LYMP2-024 (AID 988); note: nearly all actives have a fitted effect of over 60% in size; note: potency is the fitted concentration of half-maximal effect
In short: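 Cytotoxicity was taken as a decrease in ATP (CellTiter-Glo luminescence) after 24 hr compound exposure at 37 C of LYMP2-024 lymphoblastoid cells, 2500 cells/well. Concentration-response data were fitted to the Hill equation to give AC50.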

[17] = Cell Viability - LYMP2-026 (AID 989); note: nearly all actives have a fitted effect of over 50% in size; note: potency is the fitted concentration of half-maximal effect
In short: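 Cytotoxicity read as ATP-dependent luminescence (CellTiter-Glo, 30 min room temperature) after 24 h compound treatment at 37 C. LYMP2-026 lymphoblastoid line seeded at 2500 cells/well; AC50 derived by standard Hill equation.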

[18] = qHTS Assay for Lipid Storage Modulators (AID 1519; calls by dose curve; for activity change, negative = inhibition: % is set by controls: 0 for no effect and ±100 for the full control effect); details: Drosophila S3 cells, BODIPY lipid droplet/cell ratio, laser cytometry, cells loaded with oleic acid; for activity change, negative = inhibition: at 57.5 µM (top of the series)
In short: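 Cells seeded at 5,000 per well were treated with compounds over a concentration series and loaded with oleic acid (400 uM, as added). Lipid droplet fluorescence (488 nm excitation, 500-530 nm channel) was read by laser-scanning cytometry and normalized to 20 uM Triacsin C.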

[19] = target: Alpha-galactosidase A (Homo sapiens) (UniProt P06280); experiment: Counterscreen for Glucocerebrosidase Inhibitors: qHTS Assay for Human alpha-Galactosidase at pH 4.5 (AID 992); note: 0% is about no effect
In short: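 Fluorogenic 4-MU alpha-D-galactoside (80 uM) hydrolysis, 2 nM enzyme, pH 4.5 citrate buffer + 0.005% Tween-20; 20 min RT; NaOH/glycine pH 10 stop; Ex365/Em440. Compounds titrated 0.7 nM–77 uM; Hill-equation AC50.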

[20] = target: alpha-glucosidase (Oryza sativa, rice) (UniProt Q653V4); experiment: Counterscreen for Glucocerebrosidase Inhibitors: qHTS Assay for Rice alpha-Glucosidase at pH 5.0 (AID 997);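 note: 0% = full activity with enzyme and -100% = basal without enzyme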
In short: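 Endpoint fluorogenic assay at pH 5.0: compounds (0.7 nM to 77 uM) titrated against 4 nM rice enzyme and 400 uM 4-MU-alpha-glucoside for 20 min at room temperature; NaOH/glycine stop, read ex 365/em 440 nm, Hill-fitted AC50.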

[21] = measured here: cell count channel max response
[22] = measured here: lipid channel max response

Sequence of Alpha-galactosidase A (Homo sapiens) (P06280 whole entry, looked up): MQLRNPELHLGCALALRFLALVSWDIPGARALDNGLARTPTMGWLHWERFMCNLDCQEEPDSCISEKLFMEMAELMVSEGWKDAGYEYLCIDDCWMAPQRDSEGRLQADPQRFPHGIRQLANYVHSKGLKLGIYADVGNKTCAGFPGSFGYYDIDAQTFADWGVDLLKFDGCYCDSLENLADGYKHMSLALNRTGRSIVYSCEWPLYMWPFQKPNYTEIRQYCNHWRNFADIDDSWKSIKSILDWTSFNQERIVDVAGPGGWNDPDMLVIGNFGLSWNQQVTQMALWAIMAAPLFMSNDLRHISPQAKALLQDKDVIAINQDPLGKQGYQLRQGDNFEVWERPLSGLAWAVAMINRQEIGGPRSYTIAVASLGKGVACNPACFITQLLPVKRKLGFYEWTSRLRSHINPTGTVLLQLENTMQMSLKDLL
Sequence of DNA repair nuclease/redox regulator APEX1 (Homo sapiens) (P27695 whole entry, looked up): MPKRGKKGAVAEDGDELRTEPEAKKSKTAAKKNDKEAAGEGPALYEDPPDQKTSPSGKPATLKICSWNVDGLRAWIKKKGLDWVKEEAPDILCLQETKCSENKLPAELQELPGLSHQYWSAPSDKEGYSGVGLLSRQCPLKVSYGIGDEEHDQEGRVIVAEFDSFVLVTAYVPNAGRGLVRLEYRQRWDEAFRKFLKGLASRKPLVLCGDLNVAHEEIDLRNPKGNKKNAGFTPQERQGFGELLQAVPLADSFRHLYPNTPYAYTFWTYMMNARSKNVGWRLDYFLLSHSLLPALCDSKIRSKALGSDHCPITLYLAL

COc1cccc2c1[C@@H]1CN(CCCCn3c(=O)[nH]c4c(sc5ncc(-c6ccccc6)nc54)c3=O)C[C@@H]1CO2
inactive: outcome [1] | outcome [2]

c1ccc2occc2c1
inactive: Potency [3] | Potency [4] | Potency [5] | Potency [6] | Potency [7] | Potency [8] | Potency [9] | Potency [10] | Potency [11] | Potency [12] | Potency [13] | Potency [14] | Potency [15] | Potency [16] | Potency [17]

Nc1c2ccccc2nc2ccccc12
inactive: activity change, negative = inhibition [18] -13.1%
-18.9%: max response [18, 22]
-6.77%: max response [18, 21]
active: Potency [3] 10 µM | Potency [4] 12.6 µM | Potency [5] 12.6 µM | Potency [6] 12.6 µM | Potency [7] 7.94 µM | Potency [8] 20 µM | Potency [9] 12.6 µM | Potency [10] 12.6 µM | Potency [11] 10 µM | Potency [12] 10 µM | Potency [13] 10 µM | Potency [14] 12.6 µM | Potency [15] 12.6 µM | Potency [16] 12.6 µM | Potency [17] 15.8 µM

O=C(c1ccccc1)c1ccccc1
inactive: Potency [3] | Potency [4] | Potency [5] | Potency [6] | Potency [7] | Potency [8] | Potency [9] | Potency [10] | Potency [11] | Potency [12] | Potency [13] | Potency [14] | Potency [15] | Potency [16] | Potency [17]

NCC(=O)O
5.73%: max response [18, 21]
inactive: activity change, negative = inhibition [18] -2.71%
4.04%: max response [18, 22]

CC(C)(C)c1ccc(O)c(O)c1
active: Potency [3] 39.8 µM | Potency [4] 31.6 µM | Potency [8] 50.1 µM | Potency [9] 50.1 µM | Potency [10] 31.6 µM | Potency [11] 39.8 µM | Potency [13] 50.1 µM | Potency [15] 39.8 µM | Potency [16] 25.1 µM

CCCCCCCCCCCCCCCC[n+]1ccccc1
active: Potency [3] 20 µM | Potency [4] 25.1 µM | Potency [5] 39.8 µM | Potency [6] 39.8 µM | Potency [7] 15.8 µM | Potency [8] 12.6 µM | Potency [9] 15.8 µM | Potency [10] 15.8 µM | Potency [11] 12.6 µM | Potency [12] 12.6 µM | Potency [13] 15.8 µM | Potency [14] 12.6 µM | Potency [15] 12.6 µM | Potency [16] 15.8 µM | Potency [17] 15.8 µM

Brc1ccc([C@H]2CN3CCSC3=N2)cc1
inactive: outcome [19] | outcome [20] | outcome [1] | outcome [2]

Brc1ccccc1-c1ccccc1
inactive: Potency [3] | Potency [4] | Potency [5] | Potency [6] | Potency [7] | Potency [8] | Potency [9] | Potency [10] | Potency [11] | Potency [12] | Potency [13] | Potency [14] | Potency [15] | Potency [16] | Potency [17]

Cc1ccc2c(Cl)cc(Cl)c(O)c2n1
-3.23%: max response [18, 21]
2.66%: max response [18, 22]
inactive: activity change, negative = inhibition [18] 4.67%

C[N+](C)(C)CCO
inactive: outcome [19] | outcome [20] | outcome [1] | outcome [2]

O=C(Oc1ccccc1)c1ccccc1O
inactive: Potency [3] | Potency [4] | Potency [5] | Potency [6] | Potency [7] | Potency [8] | Potency [9] | Potency [10] | Potency [11] | Potency [12] | Potency [13] | Potency [14] | Potency [15] | Potency [16] | Potency [17]

Cc1ccc(O)cc1
inactive: Potency [3] | Potency [4] | Potency [5] | Potency [6] | Potency [7] | Potency [8] | Potency [9] | Potency [10] | Potency [11] | Potency [12] | Potency [13] | Potency [14] | Potency [15] | Potency [16] | Potency [17]

OCc1c[nH]c2ccccc12
inactive: Potency [3] | Potency [4] | Potency [5] | Potency [6] | Potency [7] | Potency [8] | Potency [9] | Potency [10] | Potency [11] | Potency [12] | Potency [13] | Potency [14] | Potency [15] | Potency [16] | Potency [17]

Cc1cc(C(C)(C)C)c(O)c(C(C)(C)C)c1
4.25%: max response [18, 21]
inactive: Potency [3] | Potency [4] | Potency [5] | Potency [6] | Potency [7] | Potency [8] | Potency [9] | Potency [10] | Potency [11] | Potency [12] | Potency [13] | Potency [14] | Potency [15] | Potency [16] | Potency [17] | activity change, negative = inhibition [18] 4.82%
10.5%: max response [18, 22]

O=[N+]([O-])c1ccc(-c2nc(-c3ccc(F)cc3)c(-c3ccncc3)[nH]2)cc1
inactive: outcome [19] | outcome [20] | outcome [2]
